From PubChem BioAssay (NCATS) come the findings set out here.

For test [1], the target named is Glutathione peroxidase 1 (Homo sapiens) (UniProt P07203). Put plainly: Primary qHTS Assay for Inhibitors of Recombinant Selenoprotein Glutathione Peroxidase 1 (GPX1) (AID 1845191). Further: nearly all actives have a fitted effect of over 65% in size. The gist of the method: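 GR-coupled readout: NADPH consumption tracked by fluorescence, ex 340/em 450 nm, at t=0 and after 15 min at RT. Final mix 10 nM GPX1, 1 mM GSH, 0.5 mM CHP, 0.5 mM NADPH, 100 nM GR, 0.01% BSA, following 30 min enzyme–compound preincubation.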
A general note: Quantitative high-throughput screening tests each substance at several concentrations.

The target of test [2] is Phospholipid hydroperoxide glutathione peroxidase GPX4 (Homo sapiens) (UniProt P36969). In words: Primary qHTS Assay for Inhibitors of Recombinant Selenoprotein Glutathione Peroxidase 4 (GPX4) (AID 1845192). Further: nearly all actives have a fitted effect of over 65% in size. The gist of the method:
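Steps: GPX4 plus compound, 30 min RT; add GR/GSH/NADPH master mix; start with cumene hydroperoxide; read 340/450 nm fluorescence at 0 and 15 min. Finals were 200 nM GPX4, 1 mM GSH, 0.5 mM CHP, 0.5 mM NADPH, 100 nM GR.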

Test [3] has as its target Luciferin 4-monooxygenase (Photinus pyralis) (UniProt P08659). Put plainly: Primary firefly luciferase (FLuc) qHTS assay for identification of artifact compounds. (AID 1845220). Further: nearly all actives have a fitted effect of over 60% in size. The essentials: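 Enzymatic FLuc inhibition assay: compounds pre-exposed to luciferin/ATP (10 uM each) for 15 min, then purified P. pyralis enzyme at 10 nM added. Read-out: luminescence at 5 min.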

Test [4] in a line: Viability counterscreen for antagonist of constitutive androstane receptor (CAR) against the NCATS DSHEA and TCM libraries (AID 1794837).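 Further: compound exposure lasted 24 h before viability reading.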 The essentials:
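Counterscreen performed in a 1536-well qHTS format using HepG2-CYP2B6-hCAR cells; samples titrated in the presence of 48 uM CITCO, with viability measured fluorometrically (405/540 nm) after 24 h.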
Background: Counterscreens check selectivity or assay interference.

Test [5] can be described thus: Viability counterscreen for agonist of constitutive androstane receptor (CAR) against the NCATS DSHEA and TCM libraries (AID 1794838).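 Further: cells exposed to compound for 24 h.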 An excerpt:
Assay Development and Screening Technology Laboratory (ADST)
National Center for Advancing Translational Sciences (NCATS), Rockville, MD
National Institute of Health (NIH), Bethesda, Maryland
Dietary Supplements and Natural Products have minor oversight of their safety and efficacy. We assembled a collection of Dietary Supplements and Natural Products (DSNP) as well as Traditional Chinese Medicinal (TCM) Plant extracts, which were screened against an in vitro panel of assays, including a liver cytochrome p450 enzyme panel, CAR/PXR signaling pathways, and P-gp transporter assays, to assess their activity. This pipeline facilitated the interrogation of Natural Product-Drug Interaction (NaPDI) through prominent metabolizing pathways. In addition, we compared the activity profiles of the DSNP/TCM substances with those of an approved drug collection. […] Overall, we highlight four significant bioactivity profiles (measured by p-values) as examples of this prediction. […]
8; Detector 1; Fluorescence intensity; ViewLux plate reader (excitation 405 nm, emission 540 nm). […]
11; Detector 2; Luminescence intensity; ViewLux. […]
8. Fluorescence intensity (Ex/Em = 405 nm/540 nm) is obtained using the ViewLux plate reader to determine cell viability. […]
10. Luminescence intensity is read using the ViewLux detector. […]

Test [6] deals with Nuclear receptor subfamily 1 group I member 3 (Homo sapiens) (UniProt Q14994). In words: Primary qHTS for agonist of constitutive androstane receptor (CAR) against the NCATS DSHEA and TCM libraries (AID 1794839).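 Further: HepG2 cells expressing human CAR with a CYP2B6 reporter plus PK11195 antagonist; luciferase reporter luminescence read with ONE-Glo.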 The essentials:
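Concentration–response screen in HepG2-CYP2B6-hCAR cells under 0.75 µM PK11195; 24 h exposure; luminescent reporter signal with multiplexed fluorescent viability.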

Test [7] in a line: HepG2 viability counterscreen (readout 2: ATP content) against the NCATS DSHEA and TCM libraries (AID 1794840).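 Further: HepG2 cells exposed to substances for about 24 h.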 The gist of the method: (§1)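 After HepG2 cells attach for ~4 h, substances are added and incubated ~24 h at 37C, 5% CO2. GF-AFC fluorescence then CellTiter-Glo luminescence give protease and ATP readouts.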
A short description of test [8]: HepG2 viability counterscreen (readout 1: protease activity) against the NCATS DSHEA and TCM libraries (AID 1794841).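 Further: cells exposed to compounds for about 24 h before the protease read.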 The essentials:
as §1

Test [9] can be described thus: Primary fluorescence-based thiol-reactive (MSTI) qHTS assay for identification of artifact compounds. (AID 1845221). Further: potency means the concentration at half of the fitted maximal effect; nearly all actives have a fitted effect of over 65% in size. The gist of the method: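 qHTS titration of compound; 4 uM MSTI, PBS pH 7.4, 2% DMSO; 1 h RT, dark; fluorescence 525/598 nm; normalized to Acetyl-MSTI and MSTI; 4-parameter Hill fit.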

Records with an inconclusive call do not appear. The source made the active and inactive calls. The call rests on the fitted dose curve; in most records, active means well fitted curve in the direction sought with a large enough effect; inconclusive means small, poorly fitted or top-dose-only effect, or another doubt; inactive means no such curve, though single readings can be large; an effect the other way counts as inactive or inconclusive.

Phospholipid hydroperoxide glutathione peroxidase GPX4 (Homo sapiens), sequence (P36969 whole entry, looked up): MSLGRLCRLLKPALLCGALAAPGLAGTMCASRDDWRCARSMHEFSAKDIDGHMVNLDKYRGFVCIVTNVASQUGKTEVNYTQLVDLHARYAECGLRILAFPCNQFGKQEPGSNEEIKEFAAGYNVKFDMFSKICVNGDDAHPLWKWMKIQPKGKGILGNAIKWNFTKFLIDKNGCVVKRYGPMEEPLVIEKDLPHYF
Glutathione peroxidase 1 (Homo sapiens), sequence (P07203 whole entry, looked up): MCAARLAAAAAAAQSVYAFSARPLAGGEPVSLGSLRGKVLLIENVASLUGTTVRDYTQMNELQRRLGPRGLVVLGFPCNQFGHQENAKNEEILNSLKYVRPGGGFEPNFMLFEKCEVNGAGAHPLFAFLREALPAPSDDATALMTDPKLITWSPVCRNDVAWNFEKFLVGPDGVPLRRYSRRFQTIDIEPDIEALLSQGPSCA
Nuclear receptor subfamily 1 group I member 3 (Homo sapiens), sequence (Q14994 whole entry, looked up): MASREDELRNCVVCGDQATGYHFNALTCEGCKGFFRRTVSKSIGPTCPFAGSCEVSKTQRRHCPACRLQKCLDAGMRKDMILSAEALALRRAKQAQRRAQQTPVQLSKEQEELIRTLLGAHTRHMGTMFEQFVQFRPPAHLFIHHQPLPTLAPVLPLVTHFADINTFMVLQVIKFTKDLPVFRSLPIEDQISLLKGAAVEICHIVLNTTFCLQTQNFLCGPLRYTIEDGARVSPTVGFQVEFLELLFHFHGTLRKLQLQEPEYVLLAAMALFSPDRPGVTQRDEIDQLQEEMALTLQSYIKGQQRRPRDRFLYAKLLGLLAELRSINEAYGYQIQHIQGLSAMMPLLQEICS

With `CC(C)=CCC[C@@](C)(O)[C@H]1CC[C@]2(C)[C@@H]1[C@H](O)CC1[C@@]3(C)CC[C@H](O[C@@H]4O[C@H](CO)[C@@H](O)[C@H](O)[C@H]4O[C@@H]4O[C@H](CO)[C@@H](O)[C@H](O)[C@H]4O)C(C)(C)[C@@H]3CC[C@]12C` (some centres undefined), the Potency entry in test [1], in test [2] and in test [3] was “inactive” throughout.
On to `COC1OC(OC)C(O)(CCC2(C)C(C)CCC3(C)C2CC(O)C(O)C32CO2)C1O` (centres undefined), for which the Potency entry in [1], in [2] and in [3] was “inactive” each time.
For the molecule `CC[C@@H]1[C@H]2CCCCN3C(=O)C[C@H]([C@@H]4[C@H]1OC(=O)[C@H]4C)[C@@H]23`, the Potency result in test [1], in [2] and in [3] was “inactive” each time.
`O=C(OCC1=C[C@@H](O)[C@@H]2C=CO[C@@H](O[C@@H]3O[C@H](CO)[C@@H](O)[C@H](O)[C@H]3O)[C@H]12)c1ccc(O)cc1`: the molecule was called inactive in test [4], in test [5], in test [6], in test [7] and in [8]. Further, the Potency entry in test [1], in test [2] and in [3] was “inactive” in each case. Further, the Potency in test [9] was 10.3 µM (active).
Regarding `C[C@]1(O)CC[C@@H]2C(C(=O)O)=CO[C@@H](O[C@@H]3O[C@H](CO)[C@@H](O)[C@H](O)[C@H]3O)[C@@H]21`, the Potency entry in [1], in [2] and in test [3] was “inactive” in each case.
On to `Cn1c2ccc(NC(=O)c3ccccc3)cc2c(=O)n2nc(C(=O)O)cc12`, for which the Potency entry in test [1] and in [2] was “inactive” each time.
As for `C=C(C(=O)OC)[C@]12O[C@@](C)(CC[C@@]3(O)/C(=C\C)C(=O)O[C@]3(C)C[C@@H]1OC(=O)C(CO)CN1CCCC1C(=O)O)CC2=O` (some centres undefined), the Potency result in test [1], in [2] and in test [3] was “inactive” each time.
For the molecule `OC[C@@]1(O)CO[C@H](OC[C@H]2O[C@@H](OCCc3ccccc3)[C@H](O)[C@@H](O)[C@@H]2O)[C@@H]1O`, the Potency entry in test [1], in test [2] and in test [3] was “inactive” in each case.
